Results filed as inconclusive are left out. Entries that show only a call come without a potency. Calls of active or inactive are those of the source. The call rests on the fitted dose curve; in most records, active means well fitted cell-killing curve with a large enough effect in the repeat runs; inconclusive means weak or mixed curves, or effect the other way; inactive means flat fitted curve, though single readings scatter.
experiment: Nuclear factor erythroid 2-related factor 2/antioxidant responsive element (Nrf2/ARE) small molecule agonists: qHTS cell viability counter screen in human keratinocytes (AID 1919968); settings: KeratinoSens HaCaT ARE cells viability, CellTiter-Fluor, 24 h; series mostly up to 92.4 µM; further: nearly all actives have a fitted effect of over 55% in size
Source text: U.S. Tox21 Program National Center for Advancing Translational Sciences [NCATS] Division of Preclinical Innovation [DPI] U.S. Environmental Protection Agency [EPA] National Institutes of Environmental Health Sciences [NIEHS] National Toxicology Program [NTP] U.S. Food and Drug Administration [FDA] Tox21 Assay Overview: Oxidative stress has been implicated in the pathogenesis of a variety of diseases ranging from cancer to neurodegeneration. The antioxidant response element (ARE) signaling pathway plays an important role in the amelioration of oxidative stress. The KeratinoSens (Givaudan, Switzerland) is an in vitro test method which quantifies luciferase induction as a measure of activation of Keap1-Nrf2-antioxidationt/electrophile response element (ARE) dependant pathway in HaCaT human keratinocytes stably transfected with a selectable plasmid. The KeratinoSens assay is a cell-based assay with a reporter cell line to detect potential skin sensitizers by their ability to induce the Nrf2/ARE-response. The activation of the report gene under culture conditions can be detected by ONE-Glo Luciferase Assay System (Promega, Madison, WI). This cell line has been used to screen the Tox21 10K compound library to identify agonists that induce oxidative stress. The cytotoxicity of the Tox21 compound library against the KS-ARE cell line was tested in parallel by measuring the cell viability using CellTiter- Fluor assay system (Promega, Madison, WI) in the same wells.
Tox21 Assay Protocol Summary: HaCaT derived cell line KeratinoSens were dispensed at 1,500 cells/5uL/well in 1536-well white wall/solid bottom plates using a Multidrop Combi (ThermoFisher Scientific, Waltham, MA) dispenser. After the assay plates were incubated at 37 C/5% CO2 for 5 h, 23 nL of compounds dissolved in DMSO, positive controls or DMSO only was transferred to the assay plate by a pintool workstation (Kalypsys, San Diego, CA). The plates were incubated at 37 C/5% CO2 for 23 h, followed by addition of 1uL/well of CellTiter-Fluor reagent into the assay plates using a Flying Reagent Dispenser (Aurora Discovery, San Diego, CA) for cell viability readout that measures cytotoxicity. After 1 h incubation at 37 C/5% CO2 the fluorescence intensity was measured using a ViewLux (PerkinElmer, Shelton, CT) plate reader.
Potency means the concentration at half of the fitted maximal effect.

Row | Compound | activity change, negative = cytotoxicity | Potency
1 | NCC[C@H](O)C(=O)N[C@@H]1C[C@H](N)[C@@H](O[C@H]2O[C@H](CN)[C@@H](O)[C@H](O)[C@H]2O)[C@H](O)[C@H]1O[C@H]1O[C@H](CO)[C@@H](O)[C@H](N)[C@H]1O | -17.6% [at 0.349 µM] (inactive) | 
2 | CCOC(=O)OC(C)OC1=C(C(=O)Nc2ccccn2)N(C)S(=O)(=O)c2ccccc21 (stereo not given) |  | inactive
3 | CCCCCCCCCCCCCC(=O)OCC(O)CO (stereo not given) |  | inactive
4 | OC1(c2ccccc2)CCNCC1 |  | inactive
5 | Nc1cccc(S(=O)(=O)O)c1 |  | inactive
6 | CC(=O)OCC(=O)[C@@]1(O)CC[C@H]2[C@@H]3CCC4=CC(=O)C=C[C@]4(C)[C@@]3(F)[C@@H](O)C[C@@]21C |  | inactive
7 | OC[C@H](Cc1cccc(O)c1)[C@H](CO)Cc1cccc(O)c1 |  | inactive
8 | CN1CCC(=C2c3ccccc3C=Cc3ccccc32)CC1 |  | inactive
9 | CCCCNc1ccc(C(=O)OCCN(C)C)cc1 |  | inactive
10 | C[C@H]1C[C@H]2[C@@H]3CCC4=CC(=O)C=C[C@]4(C)[C@@]3(F)[C@@H](O)C[C@]2(C)[C@@]1(O)C(=O)COP(=O)(O)O |  | inactive
11 | Oc1ccc(C2CNCCc3c2cc(O)c(O)c3Cl)cc1 (stereo not given) |  | inactive
12 | CCNC(=O)N1CCN(CCCC(c2ccc(F)cc2)c2ccc(F)cc2)CC1 |  | inactive
13 | C1CCN(CN2CCCCC2)CC1 |  | inactive
14 | C[N+]12CCC(CC1)C(OC(=O)C(O)(c1ccccc1)c1ccccc1)C2 (stereo not given) |  | inactive
15 | CC(=O)NO |  | inactive
16 | Cc1cc(O)c(C(C)(C)C)cc1Sc1cc(C(C)(C)C)c(O)cc1C |  | 13.7 µM (active)
17 | Cc1cc(C(=O)O)ccc1[N+](=O)[O-] |  | inactive
18 | CN1CCN(C2=Nc3cc(F)ccc3Cc3ccccc32)CC1 |  | inactive
19 | CCN(CC)C(=O)Nc1ccc(OCC(O)CNC(C)(C)C)c(C(C)=O)c1 (stereo not given) |  | inactive
20 | Cc1cscn1 |  | inactive

Row | Compound | activity change, negative = cytotoxicity | Potency
21 | CC1(C)CC(OC(=O)CCCCCCCCC(=O)OC2CC(C)(C)NC(C)(C)C2)CC(C)(C)N1 | -0.0002% [at 19 µM] (inactive) | 
22 | COC(=O)C(c1ccccc1Cl)N1CCc2sccc2C1 (stereo not given) |  | inactive
23 | O=C(O)COCC(=O)O |  | inactive
24 | CC(C)(C)C(=O)NCCCC(=O)O |  | inactive
25 | NC12CC3CC(CC(C3)C1)C2 |  | inactive
26 | CC(CN(C)C)C(C)(O)Cc1ccc(Cl)cc1 (stereo not given) |  | inactive
27 | O=C(O)P(=O)(O)O |  | inactive
28 | C[C@@H]1C[C@H]2[C@@H]3CCC4=CC(=O)C=C[C@]4(C)[C@@]3(F)[C@@H](O)C[C@]2(C)[C@H]1C(=O)CO |  | inactive
29 | Cc1cc(NC(=O)C2=C(O)c3ccccc3S(=O)(=O)N2C)no1 |  | inactive
30 | C[N+]1(C)CCC(=C(c2ccccc2)c2ccccc2)CC1 |  | inactive
31 | CC1=NN(c2ccc(C(=O)O)cc2)C(=O)C1 |  | inactive
32 | CC1(c2ccccc2)OC(C(=O)O)=CC1=O (stereo not given) |  | inactive
33 | C[n+]1cc2c3c(ccc2c2ccc4cc5c(cc4c21)OCO5)OCO3 |  | 1.64 µM (active)
34 | C=C(C)C(=O)OCCCCCCCCCCOC(=O)C(=C)C |  | inactive
35 | NCCS |  | inactive
36 | CCOc1nc(F)cc2nc(S(=O)(=O)Nc3c(Cl)cccc3C(=O)OC)nn12 |  | inactive
37 | O=C(OCCN1CCOCC1)c1cccnc1Nc1cccc(C(F)(F)F)c1 |  | inactive
38 | O[C@@H]1CO[C@H]2[C@@H]1OC[C@@H]2O |  | inactive
39 | COc1cc2c(N3CCN(C(=O)Nc4ccc(OC(C)C)cc4)CC3)ncnc2cc1OCCCN1CCCCC1 |  | 23.7 µM (active)
40 | CCCn1cnc2c1c(=O)n(CCCCC(C)=O)c(=O)n2C |  | inactive

From PubChem BioAssay (Tox21)
